# Test results from PubChem BioAssay (Tox21).
# Activity calls are given as the source filed them. Calls come from the whole dose curve; as a rule, active = well fitted curve in the direction sought with a large enough effect in the repeat runs; inconclusive = weak or mixed curves; inactive = flat fitted curve, though single readings scatter.
# Experiment: qHTS assay to test for compound auto fluorescence at 460 nm (blue) in HEK293 cells (AID 720678)
# Details: blue autofluorescence 405/460 nm; series mostly up to 91.3 µM; fluorescence, % of triamterene: at the top concentration
# Method in brief: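 Blue-channel (Ex/Em 405/460 nm) intensity measured in HEK293 cultures after overnight compound exposure at 37C; signal expressed relative to triamterene. Cells plated 2,000 per well in 10% dialyzed FBS medium and allowed 4-5 hr to attach.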
# % is set by controls: 0 for no effect and ±100 for the full control effect.
Compound,outcome,"fluorescence, % of triamterene"
ClC=C(Cl)Cl,inactive,
CC(c1ccc(O)cc1)(c1ccc(O)cc1)c1ccc(O)cc1,,0.0202% (inactive)
C=CC(C)=O,,0.124% (inactive)
CC1CC(CC2CCC(N)C(C)C2)CCC1N (stereo not drawn),,0.173% [at 95.7 µM] (inactive)
CCN(C)N=O,,0.158% (inactive)
II,,0.0324% (inactive)
O=NN1CCNCC1,,-0.0414% [at 95.7 µM] (inactive)
CCCCNP(N)(N)=S,,-0.0652% (inactive)
c1ccc(C2CC2)c(OCC2=NCCN2)c1,,0.0657% [at 46 µM] (inactive)
CCOP(=S)(OCC)Oc1nc(Cl)c(Cl)cc1Cl,inactive,
CCCCCCC#N,,0.0012% (inactive)
Cn1sc(Cl)cc1=O,inactive,
CCCCCCCCOC(=O)c1ccc(C(=O)OCCCCCCCC)c(C(=O)OCCCCCCCC)c1,,0.0404% [at 95.7 µM] (inactive)
O=NN1CCCCCC1,,-0.0607% (inactive)
CCOc1nc(F)cc2nc(S(=O)(=O)Nc3c(Cl)cccc3Cl)nn12,,0.263% (inactive)
CCBr,,0.0233% [at 95.7 µM] (inactive)
Brc1ccc(Oc2ccccc2)cc1,inactive,

Compound,outcome,"fluorescence, % of triamterene"
Cc1ccc2ccccc2c1,,0.0221% (inactive)
N#CCc1ccccc1,,-0.262% [at 95.7 µM] (inactive)
CC/C(=N\OC/C=C/Cl)C1=C(O)CC(C2CCOCC2)CC1=O (stereo not drawn),,0.0056% (inactive)
N#Cc1cc(I)c(O)c(I)c1,,-0.212% (inactive)
COC(=O)C(Cl)C(=O)OC,,0.214% [at 46 µM] (inactive)
O=[N+]([O-])c1ccccc1CCl,,0.145% [at 95.7 µM] (inactive)
COc1cc(CC(C)N)cc2c1OCO2 (stereo not drawn),,-0.275% [at 95.7 µM] (inactive)
Nc1nc(=S)[nH][nH]1,,-0.281% (inactive)
Nc1nc(N)nc(N)n1,,-0.187% (inactive)
COCC(C)N(C(=O)CCl)c1c(C)csc1C (stereo not drawn),inactive,
c1ccc(CN2CCNCC2)cc1,,-0.184% [at 203 µM] (inactive)
CCCCCCCCCC(=O)O[C@H]1CC[C@H]2[C@@H]3CCC4=CC(=O)CC[C@@H]4[C@H]3CC[C@]12C,,-0.217% [at 46 µM] (inactive)
C=CCC1([C@H](C)CCC)C(=O)NC(=O)NC1=O,,0.0481% (inactive)
CCOP(=O)(OCC)SCCSCC,,0.0063% (inactive)
Cc1cc(=O)[nH]o1,,0.328% [at 95.7 µM] (inactive)
IC(I)=C(I)I,,-0.212% (inactive)
CN1C(=O)NC(=O)C(C)(C2=CCCCC2)C1=O (stereo not drawn),inactive,

# Experiment: qHTS assay to test for compound auto fluorescence at 590 nm (red) in HEK293 cells (AID 720679)
# Details: red autofluorescence 540/590 nm; series mostly up to 91.3 µM; fluorescence, % of fluorescent control: at the top concentration
# Method in brief: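 Red-channel autofluorescence (Ex/Em 540/590 nm; Rose Bengal sodium reference) was measured after overnight 37C, 5% CO2 exposure of attached HEK293 cells, 2,000 per well in medium with 10% dialyzed FBS.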
Compound,outcome,"fluorescence, % of fluorescent control"
ClC=C(Cl)Cl,inactive,
CC(c1ccc(O)cc1)(c1ccc(O)cc1)c1ccc(O)cc1,,-0.81% (inactive)
C=CC(C)=O,,0.603% (inactive)
CC1CC(CC2CCC(N)C(C)C2)CCC1N (stereo not drawn),,-0.286% [at 95.7 µM] (inactive)
CCN(C)N=O,,0.397% (inactive)
O=NN1CCNCC1,,-0.0424% [at 95.7 µM] (inactive)
CCCCNP(N)(N)=S,,-0.024% (inactive)
c1ccc(C2CC2)c(OCC2=NCCN2)c1,,0.141% [at 46 µM] (inactive)
CCCCCCC#N,,0.187% (inactive)
CCCCCCCCOC(=O)c1ccc(C(=O)OCCCCCCCC)c(C(=O)OCCCCCCCC)c1,,-0.536% [at 95.7 µM] (inactive)
CCBr,,0.369% [at 95.7 µM] (inactive)
Brc1ccc(Oc2ccccc2)cc1,inactive,
Cc1ccc2ccccc2c1,,-0.3% (inactive)
N#CCc1ccccc1,,-0.535% [at 95.7 µM] (inactive)
COC(=O)C(Cl)C(=O)OC,,0.479% [at 46 µM] (inactive)
O=[N+]([O-])c1ccccc1CCl,,0.122% [at 95.7 µM] (inactive)
COc1cc(CC(C)N)cc2c1OCO2 (stereo not drawn),,-0.545% [at 95.7 µM] (inactive)
Nc1nc(=S)[nH][nH]1,,-0.219% (inactive)
Nc1nc(N)nc(N)n1,,-0.0668% (inactive)
COCC(C)N(C(=O)CCl)c1c(C)csc1C (stereo not drawn),inactive,
c1ccc(CN2CCNCC2)cc1,,-0.196% [at 203 µM] (inactive)
CCCCCCCCCC(=O)O[C@H]1CC[C@H]2[C@@H]3CCC4=CC(=O)CC[C@@H]4[C@H]3CC[C@]12C,,-0.416% [at 46 µM] (inactive)
C=CCC1([C@H](C)CCC)C(=O)NC(=O)NC1=O,,-0.337% (inactive)
CCOP(=O)(OCC)SCCSCC,,-0.407% (inactive)
Cc1cc(=O)[nH]o1,,-0.0809% [at 95.7 µM] (inactive)
IC(I)=C(I)I,,0.191% (inactive)

# Experiment: qHTS assay to test for compound auto fluorescence at 535 nm (green) in HEK293 cells (AID 720680)
# Details: green autofluorescence 485/535 nm; series mostly up to 91.3 µM; fluorescence, % of fluorescein: at the top concentration
Compound,"fluorescence, % of fluorescein",outcome
CC(c1ccc(O)cc1)(c1ccc(O)cc1)c1ccc(O)cc1,-0.188% (inactive),
C=CC(C)=O,0.225% (inactive),
CC1CC(CC2CCC(N)C(C)C2)CCC1N (stereo not drawn),-0.0107% [at 95.7 µM] (inactive),
CCN(C)N=O,-0.0122% (inactive),
II,-0.161% (inactive),
O=NN1CCNCC1,0.0619% [at 95.7 µM] (inactive),
CCCCNP(N)(N)=S,-0.141% (inactive),
CCOP(=S)(OCC)Oc1nc(Cl)c(Cl)cc1Cl,,inactive
CCCCCCC#N,-0.0434% (inactive),
Cn1sc(Cl)cc1=O,,inactive
CCCCCCCCOC(=O)c1ccc(C(=O)OCCCCCCCC)c(C(=O)OCCCCCCCC)c1,0.0159% [at 95.7 µM] (inactive),
O=NN1CCCCCC1,-0.0275% (inactive),
CCOc1nc(F)cc2nc(S(=O)(=O)Nc3c(Cl)cccc3Cl)nn12,0.149% (inactive),
CCBr,-0.0116% [at 95.7 µM] (inactive),
Brc1ccc(Oc2ccccc2)cc1,,inactive
Cc1ccc2ccccc2c1,-0.0249% (inactive),
N#CCc1ccccc1,-0.149% [at 95.7 µM] (inactive),
N#Cc1cc(I)c(O)c(I)c1,0.0444% (inactive),
COC(=O)C(Cl)C(=O)OC,0.004% [at 46 µM] (inactive),
O=[N+]([O-])c1ccccc1CCl,-0.0195% [at 95.7 µM] (inactive),
COc1cc(CC(C)N)cc2c1OCO2 (stereo not drawn),-0.609% [at 95.7 µM] (inactive),
Nc1nc(N)nc(N)n1,-0.165% (inactive),
COCC(C)N(C(=O)CCl)c1c(C)csc1C (stereo not drawn),,inactive
c1ccc(CN2CCNCC2)cc1,-0.0295% [at 203 µM] (inactive),
CCCCCCCCCC(=O)O[C@H]1CC[C@H]2[C@@H]3CCC4=CC(=O)CC[C@@H]4[C@H]3CC[C@]12C,0.0222% [at 46 µM] (inactive),
C=CCC1([C@H](C)CCC)C(=O)NC(=O)NC1=O,0.0755% (inactive),
CCOP(=O)(OCC)SCCSCC,-0.119% (inactive),
Cc1cc(=O)[nH]o1,0.0307% [at 95.7 µM] (inactive),
IC(I)=C(I)I,-0.119% (inactive),
CN1C(=O)NC(=O)C(C)(C2=CCCCC2)C1=O (stereo not drawn),,inactive

# Experiment: qHTS assay to test for compound auto fluorescence at 460 nm (blue) in HEK293 cell free culture (AID 720681)
# Details: cell-free medium, autofluorescence 405/460 nm (blue); series mostly up to 91.3 µM; fluorescence, % of fluorescent control: at the top concentration
# Method in brief: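 Blue fluorescence (Ex 405/Em 460 nm, triamterene-equivalent) was read immediately after pin transfer of compound or DMSO into medium (DMEM, 10% FBS) without cells.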
Compound,outcome,"fluorescence, % of fluorescent control"
ClC=C(Cl)Cl,inactive,
CC(c1ccc(O)cc1)(c1ccc(O)cc1)c1ccc(O)cc1,,-0.054% (inactive)
C=CC(C)=O,,0.003% (inactive)
CC1CC(CC2CCC(N)C(C)C2)CCC1N (stereo not drawn),,0.178% [at 95.7 µM] (inactive)
CCN(C)N=O,,-0.0251% (inactive)
II,,0.227% (inactive)
O=NN1CCNCC1,,0.0368% [at 95.7 µM] (inactive)
CCCCNP(N)(N)=S,,-0.0573% (inactive)
c1ccc(C2CC2)c(OCC2=NCCN2)c1,,-0.193% [at 46 µM] (inactive)
CCOP(=S)(OCC)Oc1nc(Cl)c(Cl)cc1Cl,inactive,
CCCCCCC#N,,0.155% (inactive)
Cn1sc(Cl)cc1=O,inactive,
CCCCCCCCOC(=O)c1ccc(C(=O)OCCCCCCCC)c(C(=O)OCCCCCCCC)c1,,0.139% [at 95.7 µM] (inactive)
O=NN1CCCCCC1,,-0.0268% (inactive)
CCOc1nc(F)cc2nc(S(=O)(=O)Nc3c(Cl)cccc3Cl)nn12,,0.412% (inactive)
Cc1ccc2ccccc2c1,,0.165% (inactive)
CC/C(=N\OC/C=C/Cl)C1=C(O)CC(C2CCOCC2)CC1=O (stereo not drawn),,0.0762% (inactive)
N#Cc1cc(I)c(O)c(I)c1,,-0.132% (inactive)
COC(=O)C(Cl)C(=O)OC,,0.0179% [at 46 µM] (inactive)
O=[N+]([O-])c1ccccc1CCl,,0.0239% [at 95.7 µM] (inactive)
Nc1nc(=S)[nH][nH]1,,-0.201% (inactive)
Nc1nc(N)nc(N)n1,,0.0125% (inactive)
COCC(C)N(C(=O)CCl)c1c(C)csc1C (stereo not drawn),inactive,
c1ccc(CN2CCNCC2)cc1,,0.309% [at 203 µM] (inactive)
CCCCCCCCCC(=O)O[C@H]1CC[C@H]2[C@@H]3CCC4=CC(=O)CC[C@@H]4[C@H]3CC[C@]12C,,-0.0204% [at 46 µM] (inactive)
CCOP(=O)(OCC)SCCSCC,,0.223% (inactive)
Cc1cc(=O)[nH]o1,,0.366% [at 95.7 µM] (inactive)
CN1C(=O)NC(=O)C(C)(C2=CCCCC2)C1=O (stereo not drawn),inactive,
